Test results reported in PubChem BioAssay (EPA / NIEHS).
Records with an inconclusive call do not appear. Activity calls are given as the source filed them. Rule for the calls: active = hit-call score of the fitted dose curve at least 0.9, where 1 is the maximum; inconclusive = response in the unintended direction; inactive = score below 0.9.

Assays:
[1] = Tanguay_ZF_120hpf_SNOU_legacy: (Legacy) Oregon State University Tanguay Lab 120 Hour Post-fertilization zebrafish Assay for Snout Malformation (AID 2283637)
Method in brief: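 Dechorionated zebrafish, individually housed from 6 hpf in covered, sealed wells at 28C with 0.64% DMSO vehicle, were examined at 120 hpf for snout malformation. Responses were binary and analysed positive-direction relative to DMSO.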

[2] = Tanguay_ZF_120hpf_JAW_legacy: (Legacy) Oregon State University Tanguay Lab 120 Hour Post-fertilization zebrafish Assay for Jaw Malformation (AID 2283638);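 for AC50: active means more embryos with jaw malformation than DMSO controls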
Method in brief: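 Tropical 5D wild-type embryos, dechorionated with pronase at 4 hpf, were placed singly per well at 6 hpf and statically exposed at 28C until 120 hpf (0.64% DMSO final). Jaw malformation scored as present/absent by brightfield microscopy at 120 hpf, analyzed relative to DMSO.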

[3] = Tanguay_ZF_120hpf_OTIC_legacy: (Legacy) Oregon State University Tanguay Lab 120 Hour Post-fertilization zebrafish Assay for Otic Vesicle Malformation (AID 2283639)
Method in brief: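 Brightfield scoring at 120 hpf, binary present/absent; DMSO negative control, 5uM trimethyltin chloride positive control. Static exposure at 28C, final DMSO 0.64% (vol/vol). Dead embryos not scored for malformation.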

[4] = Tanguay_ZF_120hpf_PE_legacy: (Legacy) Oregon State University Tanguay Lab 120 Hour Post-fertilization zebrafish Assay for Pericardial Edema (AID 2283640);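 for AC50: potency for increased incidence of pericardial edema versus DMSO baseline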
Method in brief: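 Tropical 5D wild-type zebrafish embryos were exposed statically to 120 hpf at 28C, sealed and foil-covered, in 0.64% DMSO final. Pericardial edema was scored present/absent by brightfield microscopy; dead embryos were not scored.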

[5] = Tanguay_ZF_120hpf_SOMI_legacy: (Legacy) Oregon State University Tanguay Lab 120 Hour Post-fertilization zebrafish Assay for Somite Malformation (AID 2283647)
Method in brief: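 Tropical 5D wild-type zebrafish embryos, dechorionated with pronase at 4 hpf, were placed singly at 6 hpf and statically exposed until 120 hpf at 28C in 0.64% DMSO. Somite malformation was scored present/absent by brightfield microscopy versus DMSO.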

[6] = Tanguay_ZF_120hpf_PFIN_legacy: (Legacy) Oregon State University Tanguay Lab 120 Hour Post-fertilization zebrafish Assay for Pectoral Fin Malformation (AID 2283648);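 note: each larva judged yes or no for fin defect by brightfield with dead larvae skipped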
Method in brief: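 Scoring of pectoral fin malformation was binary, made at 120 hpf on larvae exposed statically from 6 hpf after enzymatic chorion removal. Activity was fitted upward relative to DMSO controls at 0.64% (vol/vol).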

[7] = Tanguay_ZF_120hpf_CFIN_legacy: (Legacy) Oregon State University Tanguay Lab 120 Hour Post-fertilization zebrafish Assay for Caudal Fin Malformation (AID 2283649)
Method in brief: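 Tropical 5D wild-type embryos, dechorionated with pronase at 4 hpf, were placed singly in wells at 6 hpf and statically exposed to compound at 28C until 120 hpf (0.64% DMSO). Caudal fin malformation was scored present/absent by brightfield microscopy.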

[8] = Tanguay_ZF_120hpf_PIG_legacy: (Legacy) Oregon State University Tanguay Lab 120 Hour Post-fertilization zebrafish Assay for Pigmentation Malformation (AID 2283650)
Method in brief: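 Endpoint is incidence of abnormal pigmentation at 120 hpf in dechorionated 5D zebrafish exposed singly from 6 hpf at 28C, DMSO vehicle at 0.64%. Embryos dying by 24 or 120 hpf are excluded from scoring.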

[9] = Tanguay_ZF_120hpf_CIRC_legacy: (Legacy) Oregon State University Tanguay Lab 120 Hour Post-fertilization zebrafish Assay for Circulatory Malformation (AID 2283651)
Method in brief: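 Static exposure, 6–120 hpf, 28C, sealed and dark; one dechorionated 5D embryo/well; DMSO 0.64% v/v final. Binary circulation endpoint by brightfield; dead embryos not scored.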

[10] = Tanguay_ZF_120hpf_BRAI_legacy: (Legacy) Oregon State University Tanguay Lab 120 Hour Post-fertilization zebrafish Assay for Brain Malformation (AID 2283641)
Method in brief: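 Tropical 5D wild-type zebrafish embryos were exposed statically in sealed, foil-covered plates at 28C until 120 hpf, with 0.64% (vol/vol) final DMSO. Brain malformation was scored present/absent by brightfield microscopy, relative to DMSO baseline.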

For `CCCCCCCCCCCCO`, the outcome [1] was “inactive”, the outcome [2] was “inactive” and the outcome [3] was “inactive”. The outcome [4] was “inactive”, the outcome [5] was “inactive” and the outcome [6] was “inactive”. The outcome [7] was “inactive”, the outcome [8] was “inactive” and the outcome [9] was “inactive”.
In the case of `Clc1cc(Cl)c2c(c1)N=C1CCCCCN1C2`, the AC50 [1] is reported as 8.56 µM (active), the outcome [3] is reported as “inactive” and the AC50 [4] is reported as 24.9 µM (active). The outcome [10] was “inactive”, the outcome [5] was “inactive” and the outcome [6] was “inactive”. The outcome [7] was “inactive”, the outcome [8] was “inactive” and the outcome [9] was “inactive”.
For `CN(C)C(=O)C1(N2CCCCC2)CCN(CC[C@@]2(c3ccc(Cl)c(Cl)c3)CN(C(=O)c3ccccc3)CCO2)CC1`, the outcome [1] was “inactive”, the outcome [2] was “inactive” and the outcome [3] was “inactive”. The outcome [4] was “inactive”, the outcome [10] was “inactive” and the outcome [5] was “inactive”. The outcome [6] was “inactive”, the outcome [7] was “inactive” and the outcome [8] was “inactive”. The outcome [9] was “inactive”.
With `CC/C(=C(/CC)c1ccc(O)cc1)c1ccc(O)cc1` the outcome [1] was “inactive”, the outcome [3] was “inactive” and the outcome [4] was “inactive”. The outcome [10] was “inactive”, the outcome [6] was “inactive” and the outcome [7] was “inactive”. For the same compound, the outcome [9] was “inactive”.
For `C[C@]12CC[C@@H]3c4ccc(O)cc4CC[C@H]3[C@@H]1CC[C@H]2O`, the outcome [1] was “inactive”, the outcome [2] was “inactive” and the outcome [3] was “inactive”. The outcome [4] was “inactive”, the outcome [10] was “inactive” and the outcome [5] was “inactive”. The outcome [6] was “inactive”, the outcome [7] was “inactive” and the outcome [8] was “inactive”. The outcome [9] was “inactive”.
With `O=c1[nH]sc2ccccc12` the outcome [1] was “inactive”, the outcome [2] was “inactive” and the outcome [3] was “inactive”. The outcome [4] was “inactive”, the outcome [10] was “inactive” and the outcome [5] was “inactive”. For the same compound, the outcome [6] was “inactive”, the outcome [7] was “inactive” and the outcome [8] was “inactive”. The outcome [9] was “inactive”.
With `CCCOC(=O)c1cc(O)c(O)c(O)c1` the outcome [1] was “inactive”, the outcome [2] was “inactive” and the outcome [3] was “inactive”. For the same compound, the outcome [4] was “inactive”, the outcome [10] was “inactive” and the outcome [5] was “inactive”. For the same compound, the outcome [6] was “inactive”, the outcome [8] was “inactive” and the outcome [9] was “inactive”.
For `CC(O)CC(C)(C)O` (stereo unspecified), the outcome [1] was “inactive”, the outcome [3] was “inactive” and the outcome [4] was “inactive”. For the same compound, the outcome [10] was “inactive”, the outcome [5] was “inactive” and the outcome [6] was “inactive”. The outcome [7] was “inactive”, the outcome [8] was “inactive” and the outcome [9] was “inactive”.
In the case of `O=c1ccc2ccccc2o1`, the outcome [1] is reported as “inactive”, the outcome [3] is reported as “inactive” and the outcome [4] is reported as “inactive”. The outcome [10] was “inactive”, the outcome [5] was “inactive” and the outcome [6] was “inactive”. The outcome [7] was “inactive”, the outcome [8] was “inactive” and the outcome [9] was “inactive”.
For `NC(=O)c1nc(-c2cccc(-c3cc(F)ccc3OCC(F)(F)C(F)(F)F)c2)n[nH]1`, the AC50 [1] was 25.8 µM (active), the AC50 [3] was 27.8 µM (active) and the AC50 [4] was 28.1 µM (active). For the same compound, the AC50 [10] was 26 µM (active), the AC50 [5] was 25.8 µM (active) and the AC50 [6] was 24.8 µM (active). The outcome [7] was “inactive”, the AC50 [8] was 26.7 µM (active) and the AC50 [9] was 27.3 µM (active).
For `O=C(O)c1ccccc1-n1cc(C(=O)O)c(=O)c2cc(Nc3c(F)cc(F)cc3Cl)c(Cl)cc21`, the outcome [1] was “inactive”, the outcome [2] was “inactive” and the outcome [3] was “inactive”. For the same compound, the outcome [4] was “inactive”, the outcome [10] was “inactive” and the outcome [5] was “inactive”. For the same compound, the outcome [6] was “inactive”, the outcome [7] was “inactive” and the outcome [9] was “inactive”.
With `CO[C@H]1/C=C/O[C@@]2(C)Oc3c(C)c(O)c4c(O)c(c(/C=N/N5CCN(C)CC5)c(O)c4c3C2=O)NC(=O)/C(C)=C\C=C\[C@H](C)[C@H](O)[C@@H](C)[C@@H](O)[C@@H](C)[C@H](OC(C)=O)[C@@H]1C` the outcome [1] was “inactive”, the outcome [2] was “inactive” and the outcome [3] was “inactive”. The outcome [4] was “inactive”, the outcome [5] was “inactive” and the outcome [6] was “inactive”. The outcome [7] was “inactive”, the outcome [8] was “inactive” and the outcome [9] was “inactive”.
In the case of `Cc1cc2c(cc1C(F)(F)F)N(C(=O)Nc1ccc(Oc3cccnc3C)nc1)CC2`, the outcome [1] is reported as “inactive”, the outcome [2] is reported as “inactive” and the outcome [3] is reported as “inactive”. For the same compound, the outcome [4] was “inactive”, the outcome [5] was “inactive” and the outcome [7] was “inactive”. The outcome [8] was “inactive”.
With `O=c1c(-c2ccc(O)cc2)coc2cc(O)cc(O)c12` the outcome [1] was “inactive”, the outcome [2] was “inactive” and the outcome [3] was “inactive”. For the same compound, the outcome [4] was “inactive”, the outcome [10] was “inactive” and the outcome [5] was “inactive”. The outcome [6] was “inactive”, the outcome [7] was “inactive” and the outcome [8] was “inactive”. The outcome [9] was “inactive”.
For `O=C1CCC(C2CCCCC2)CC1`, the outcome [1] was “inactive”, the outcome [2] was “inactive” and the outcome [3] was “inactive”. For the same compound, the outcome [4] was “inactive”, the outcome [6] was “inactive” and the outcome [7] was “inactive”. The outcome [8] was “inactive” and the outcome [9] was “inactive”.
For `CCCCCCCCCCCO`, the outcome [1] was “inactive”, the outcome [2] was “inactive” and the outcome [3] was “inactive”. For the same compound, the outcome [4] was “inactive”, the outcome [6] was “inactive” and the outcome [7] was “inactive”. The outcome [8] was “inactive” and the outcome [9] was “inactive”.
In the case of `CCOC(=O)O[C@H](C)OC(=O)c1ccc2c(c1)cc(C(=O)NC1CCN(C(C)C)CC1)n2Cc1cc(-c2ccc(Cl)s2)on1`, the AC50 [1] is reported as 54.1 µM (active), the AC50 [2] is reported as 47.6 µM (active) and the outcome [3] is reported as “inactive”. For the same compound, the outcome [4] was “inactive”, the outcome [5] was “inactive” and the outcome [6] was “inactive”. The outcome [7] was “inactive”, the outcome [8] was “inactive” and the outcome [9] was “inactive”.
